Compound activity from PubChem.
TDP1 cell CPT: growth inhibition of DT40 Tdp1-/-;hTDP1 cells with camptothecin (screen for TDP1 inhibitors) | chicken DT40 Tdp1-/-;hTDP1 cells + 20 nM CPT, ATP luminescence, 48 h | Potency, µM (series often up to 46.2 µM), inactives show at the highest dose activity change, negative = growth inhibition, hits mostly inhibitors | 420,000 compounds, 12% hits | AID 686979; note: potency is the fitted concentration of half-maximal effect; nearly all actives have a fitted effect of over 55% in size
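Chicken DT40 Tdp1-/- cells stably complemented with human TDP1 were seeded at 400 cells/well in medium containing 20 nM camptothecin, exposed to pin-transferred compounds, and grown at 37 °C for at least 48 hr. Viability was read as ATP luminescence.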
Giardia killer: Giardia lamblia killing; Giardia lamblia trophozoite viability; activity change, % at 7.66 µM, hits read low; 340,000 compounds, 0.15% hits; AID 540267; in the data active = activity change below about -80%; inconclusive = between about -30% and that limit;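 note: parasites exposed to compound for two days anaerobically before the ATP read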
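Luminescence from cellular ATP indicates surviving trophozoites (100 cells/well) following 48 hrs anaerobic compound treatment at 37 deg C; signal develops 15-30 min at room temperature.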
IL1B secr inh: inflammasome signaling inhibition, IL-1 beta readout. activity change, % at 57.5 µM. AID 743279. 360,000 compounds, 4.7% hits. THP-1 LPS/ATP IL-1B secretion, AlphaLISA, 16 h; active compounds read low; in the data active = activity change below about -50%; inconclusive = mostly about -30% to -49%
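Secreted IL-1B measured by AlphaLISA bead assay after 16 h compound exposure of THP-1 cells; compounds (final up to 57.5 uM) added 1 h before LPS (250 ng/mL) and ATP (1.25 mM) stimulation; lower signal means less secretion.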
TDP1 block: blocks human tyrosyl-DNA phosphodiesterase 1; recombinant TDP1, AlphaScreen DNA substrate cleavage; Potency, µM (titrated, usually from 130 µM), without a hit: at the top dose activity change, negative = inhibition, hits mostly inhibitors; 350,000 compounds, 0.28% hits; AID 485290; note: potency is the fitted concentration of half-maximal effect; nearly all actives have a fitted effect of over 40% in size
Target sequence (Q9NUW8 whole entry, looked up): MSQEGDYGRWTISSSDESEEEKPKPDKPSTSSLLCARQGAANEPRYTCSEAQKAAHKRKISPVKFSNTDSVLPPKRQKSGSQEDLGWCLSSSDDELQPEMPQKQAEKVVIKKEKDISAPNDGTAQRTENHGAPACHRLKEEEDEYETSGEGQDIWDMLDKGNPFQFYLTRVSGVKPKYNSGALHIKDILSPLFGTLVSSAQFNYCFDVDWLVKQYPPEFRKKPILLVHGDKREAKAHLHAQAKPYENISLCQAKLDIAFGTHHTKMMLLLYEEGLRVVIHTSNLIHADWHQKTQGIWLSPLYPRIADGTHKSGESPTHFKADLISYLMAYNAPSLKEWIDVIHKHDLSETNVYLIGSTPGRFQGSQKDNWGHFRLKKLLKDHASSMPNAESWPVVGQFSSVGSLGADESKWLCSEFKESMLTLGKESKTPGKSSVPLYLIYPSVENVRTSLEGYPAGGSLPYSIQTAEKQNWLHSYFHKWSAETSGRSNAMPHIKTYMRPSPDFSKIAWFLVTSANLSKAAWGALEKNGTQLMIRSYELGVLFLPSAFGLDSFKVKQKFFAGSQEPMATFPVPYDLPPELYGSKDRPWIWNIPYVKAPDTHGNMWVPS
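Here, a 5' biotin and 3' phosphotyrosine-FITC DNA oligonucleotide reports Tdp1 activity: intact substrate bridges AlphaScreen beads, while cleavage leaves a 3' phosphate and drops signal. All incubations at room temperature.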
ELG1 repair inh: ELG1-dependent DNA repair inhibition | Potency, µM (doses to about 46.1 µM), for the others: top-dose activity change, negative = inhibition, hits mostly inhibitors | HEK293T ELG1-luciferase reporter, luminescence, 16 h; DNA damage induced by 5-fluorouridine | 330,000 compounds, 2.3% hits; note: potency is the fitted concentration of half-maximal effect; nearly all actives have a fitted effect of over 55% in size
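Overnight (16 hr) co-exposure of 2,000 cells/well to 5-fluorouridine and compound at 37 °C preceded detection. Luciferase was quantified via ONE-Glo luminescence; loss of signal denotes inhibition.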
TDP1 cell noCPT: qHTS for Inhibitors of human tyrosyl-DNA phosphodiesterase 1 (TDP1): qHTS in cells in absence of CPT. Potency, µM (highest dose often 46.2 µM), without a hit: at the highest dose activity change, negative = growth inhibition, usual class: inhibitors. DT40 Tdp1-/- hTDP1 cells, no CPT, ATP luminescence, 48 h. 420,000 compounds, 15% hits; note: potency is the fitted concentration of half-maximal effect; nearly all actives have a fitted effect of over 55% in size
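No-CPT arm: Tdp1-/-;hTDP1 DT40 cells (400/well) plus compounds, incubated ≥48 hr at 37 °C. Readout CellTiter-Glo luminescence.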
Starred values were filed as active, the others as inactive; ? = inconclusive; . = not tested or not shown; ! = a repeat was not active; [ ] = another dose, or the depositor's remark. A selection: hits, their analogues and other compounds. The true share with any hit is near 19%. Unless noted, calls come from the whole dose curve; as a rule, active = well fitted curve in the direction sought with a large enough effect; inconclusive = small, poorly fitted or top-dose-only effect, or another doubt; inactive = no such curve, though single readings can be large; an effect the other way counts as inactive or inconclusive. % is set by controls: 0 for no effect and ±100 for the full control effect.

SMILES | TDP1 cell CPT | Giardia killer | IL1B secr inh | TDP1 block | ELG1 repair inh | TDP1 cell noCPT
Cc1nn(Cc2ccc(Cl)cc2)c(C)c1NC(=O)c1cc(-c2ccc3c(c2)OCO3)on1 | 23µM* | -3 | -24 | 1% | 18µM* | 15µM*
CC(c1ccon1)N(C)Cc1cn(C)nc1-c1cccc(Cl)c1 (stereo unspecified) | ? | 10 | 26 | . | -3% | 16µM*
CC(=O)c1ccc(NS(=O)(=O)c2ccc(N/C=C/C(=O)c3ccc(F)cc3)cc2)cc1 | ? | -15 | 21 | -2% | ? | ?
COc1ccc(C/C(O)=C(\C#N)c2nc3ccccc3[nH]2)cc1OC | -21% | 3 | -7 | 1% | ? | -14%
COc1cc(OC)c2c(-c3cccc(-c4ccc(F)c(Cl)c4)c3)cc(=O)oc2c1 | ? | -3 | 67 | 0%[56.1 µM] | ? | 23µM*
COC(=O)CNC(=O)c1cnn(-c2ncc3c(n2)-c2ccccc2CCC3)c1C1CC1 | -13%[9.04 µM] | . | . | . | . | -26%
Cc1ccc([N+](=O)[O-])cc1NC(=O)Nc1cccc(F)c1 | 4.6µM* | -18 | -18 | -4% | 16µM* | 9.2µM*
Nc1c(-c2ccc(Cl)cc2)cnn1C1CCS(=O)(=O)C1 (stereo unspecified) | -23% | 0 | -14 | 2% | 0% | ?
CC(=O)Nc1ccc(N/C=C/C(=O)c2ccc(Cl)cc2)cc1 | 5% | 12 | -6 | 32µM* | 0% | 7%
Cc1ccc(C)c(OCC(=O)NNC(=O)CCN2CCN(c3ccccc3)CC2)c1 | ? | -22 | -10 | 3% | -13% | -23%
O=C(Cc1ncc(C(F)(F)F)cc1Cl)NNc1cccc(F)n1 | 27% | 14 | 0 | . | 1% | 9%
CC(=O)c1ccc(NC(=O)CCc2c(C)nc3cc(-c4ccc(Cl)cc4)nn3c2C)cc1 | ? | . | . | -1% | . | 6.5µM*
C#CCCOC(=O)N1C2=NC(C(=O)OC)=C(C(=O)OC)[C@@H]3N(Cc4ccccc4)c4ccccc4[C@]23C[C@H]1C(=O)OC | 16µM* | -7 | -30 | 8%[12.3 µM] | -4% | ?
Cc1ccc(C(C(=O)NCc2ccco2)N(C(=O)CNC(=O)c2cccs2)c2c(C)cc(C)cc2C)cc1 (stereo unspecified) | 10µM* | -13 | 77 | 3% | 18% | 10µM*
CCOc1cccc(C2c3c(oc4ccc(F)cc4c3=O)C(=O)N2CCc2ccc(OC)cc2)c1 (stereo unspecified) | 5.2µM* | . | . | 1% | . | ?
COCCn1c(SC(C)C(=O)NCC2CCCO2)nc2sc3c(c2c1=O)CCC3 (stereo unspecified) | -25% | 13 | -12 | . | ? | ?
COc1cc(C(=O)N2CCCCC2c2cc(C(=O)NC(C)C)no2)cc(OC)c1C (stereo unspecified) | ? | . | 15 | . | . | ?
COc1ccccc1CNS(=O)(=O)c1ccc2[nH]c3c(c2c1)CCCCC3 | 10µM* | 1 | . | 8% | . | 7.3µM*
Cc1cccc(CCNC(=O)C2CCCN(c3ncnc4c3nc3n4CCCCC3)C2)c1 (stereo unspecified) | -18% | -1 | -23 | 4% | ? | ?
O=c1[nH]c(N/N=C\c2ccc3c(c2)OCO3)nc2ccccc12 | ? | -3 | -24 | 4% | ? | 23µM*
CCCCCN1C(C(=O)c2ccccc2)=C(NC(=O)c2ccc(OC)cc2)c2ccccc2S1(=O)=O | ? | . | . | 5% | . | 23µM*
COc1ccccc1C(OC(=O)c1cccs1)C(=O)NCc1ccco1 (stereo unspecified) | 18µM* | 4 | -6 | 4% | -2% | ?
C#CCN(C[C@@H]1[C@@H](OC(=O)NCc2ccc(OC)c(OC)c2)[C@@H](OC(=O)NCc2ccc(OC)c(OC)c2)Cn2c(=O)n(CCCCCC)c(=O)n21)S(=O)(=O)c1ccc(C)cc1 | 6% | . | -3 | . | . | -28%
[O-][n+]1c2cc(C(F)(F)F)ccc2c2n1CCN=C2c1ccc(Cl)cc1 | -18% | -89* | 16 | 7% | 23% | ?
CCC(=O)Nc1ccccc1N1CCN(c2ccc(F)cc2)CC1 | 21µM* | 4 | -26 | . | -16% | ?
SMILES | TDP1 cell CPT | Giardia killer | IL1B secr inh | TDP1 block | ELG1 repair inh | TDP1 cell noCPT
Cc1cc(O)c(C(C)C)cc1C1(c2cc(C(C)C)c(O)cc2C)OC(=O)c2ccccc21 | 15µM* | 16 | -99* | 5% | 16µM* | 9.2µM*
COCCCNCCCCOc1ccc(C)cc1[N+](=O)[O-] | 0% | -2 | -6 | -5% | -5% | -28%
COc1ccc(Cc2n[nH]c(=S)n2NC(=O)Nc2ccc(Cl)c(Cl)c2)cc1 | 10µM* | -19 | -23 | . | 12% | 7.3µM*
Cc1ccc(N(CC(=O)NC2CCCCC2)C(=O)CNC(=O)c2ccco2)cc1C | 0% | -3 | -3 | 4%[0.0935 µM] | 5% | -21%
CC(=O)Nc1ccc(NC(=O)C2(C)CC2(Cl)Cl)cc1 (stereo unspecified) | ? | 7 | -3 | 5% | 7% | 18µM*
CC(=O)Nc1ccc(NC(=O)c2ccc(S(=O)(=O)N(C)c3ccccc3)cc2)cc1 | ? | 6 | 0 | -3%[56.1 µM] | ? | ?
CN(C)c1ccc(/C=N/N2CCN(c3ccccn3)CC2)cc1 | -1% | 24 | ? | 7% | ? | -14%
CC(=O)Nc1ccn(C2COC(COC(=O)c3ccccc3)O2)c(=O)n1 (stereo unspecified) | 0.84µM* | . | . | . | . | 1.5µM*
COc1ccccc1CN(C)C(=O)c1ccccc1SCC(=O)N1CCCC1 | ? | 4 | -27 | 1% | ? | -6%
O=C(/C=C/c1cccc(F)c1)N(c1ccccn1)C1CCCCC1 | 13µM* | 4 | 6 | 5% | -13% | ?
COc1ccc(NC(=O)CCNS(=O)(=O)c2ccc3c(c2)CC(C)N3C(=O)C2CC2)cc1 (stereo unspecified) | ? | 8 | 36 | 2% | -6% | -28%
COc1cccc(-c2cc(C(=O)NC3CCCC3)c3ccccc3n2)c1 | ? | 18 | 3 | . | . | ?
Cc1ccc(S(=O)(=O)N2CCN(C(=O)COC(=O)COc3ccccc3C(C)C)CC2)c(C)c1 | -7% | 28 | 3 | . | . | 28%
CCOC(=O)/C=C1\SCC(=O)N1CC(=O)NCc1cccc(Cl)c1 | 3% | -10 | 21 | 1% | 0% | -12%
COc1c(C2=CC(=O)N(C)C2=O)c2c(n1C)C(=O)c1ccccc1C2=O | 0.52µM* | . | . | 5% | . | 0.58µM*
O=C(O)c1ccc(NC(=S)NC(=O)c2ccc(-c3ccccc3)cc2)cc1 | 14% | -16 | ? | . | ? | ?
CSc1cccc(CN(C)C(=O)C2CCC(=O)N(CCCN3CCCC3=O)C2)c1 (stereo unspecified) | -1% | 17 | ? | 2% | 7% | 2%
COc1cc2nc(NCCCN3CCN(C)CC3)n3nc(-c4ccccc4)nc3c2cc1OC | ? | 2 | -110* | . | -27% | ?
S=C(NCc1ccco1)N1CCN(c2nc(-c3ccccc3)cs2)CC1 | ? | -6 | -73* | 1% | ? | ?
Cc1ccc([C@H]2N[C@]3(CCCN(Cc4ccc(F)cc4)C3=O)[C@H]3C(=O)N(Cc4ccccc4)C(=O)[C@@H]23)cc1 | ? | . | -24 | . | . | ?
CCN(CC)C(=O)Cn1cc(C(=O)C(=O)NCc2ccccn2)c2ccccc21 | 3% | 2 | -13 | 1% | 0% | 27%
COc1ccc(NC(=O)CSc2nc3ccncc3[nH]2)c(OC)c1 | 23µM* | 0 | 19 | 5% | -1% | 9.2µM*
